This passage reports growth results from PubChem BioAssay (NCI).

The panel holds about 83,000 compounds, 20% with a hit somewhere; the sample as a whole holds those more often.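 Note: values are percent growth. 100 is the growth of untreated cells, values between 100 and 0 indicate rising inhibition; between -100 and 0 indicates cell death.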 A number with no mark means an inactive call. Active and inactive are the calls of the source. How the source made its calls: active means growth percent below 10; inactive means the rest.

In this assay the test system is MDA-MB-468 breast. Put plainly: NCI-60 one-dose screen, 48 h (100 = growth as untreated, 0 = no growth, -100 = all killed). The note with it: 10 µM unless noted.
On to `O=C(c1ccc(O)cc1)[C@@H]1CN[C@@]2(C(=O)Nc3ccccc32)[C@H]1c1ccc(F)cc1`, for which the growth was 97.5%.

`O=C1c2c(c3c4ccc(Br)cc4oc3c3[nH]c4ccccc4c23)C(=O)N1CCO`: the growth is 46.5%. The value for `CCc1ccc2nc(NC(=O)Cc3csc(NC(=O)c4ccco4)n3)sc2c1` was -54.2% (active). For `CCOC(=O)C1=C(C)N=C2SC=C(c3ccc(F)cc3)N2[C@H]1c1cn(-c2ccccc2)nc1-c1ccc(Cl)cc1` the value was 91.1%. On to `C=C1C(=O)O[C@H]2[C@H]1CC/C(COC(=O)/C=C\C(=O)NCc1ccc(Cn3c(=O)sn(-c4ccc(Cl)cc4)c3=O)cc1)=C\CC[C@@]1(C)O[C@@H]21`, for which the growth was -83.5% (active). As for `CNC(=O)c1cncc(Cn2nc(C)c(NC(=O)c3ccc(COc4ccc(C(F)(F)F)cc4C)cc3)c2C)c1`, the growth was 10.7%. As to `CC(=O)Oc1c(C)c(OC(C)=O)c2c(c1C(C)=O)OC1CC(=O)C(C(C)=O)=C(O)C21C` (stereo not given), the growth is 90.1%.

As for `COc1ccc(-c2cc(-c3cccnc3)nc3sc(C(=O)Nc4ccccc4)c(N)c23)cc1OC`, the growth is 80.8%. Regarding `COc1ccc2nc3cc(Cl)ccc3c(Nc3ccc(O)c(CN4CCCC4)c3)c2c1`, the growth is -35.9% (active). Consider `C=CCN1C(=O)[C@]2(SC1=S)[C@H](c1cccc(Cl)c1)CN(C)[C@]21C(=O)NC2C=CC(Cl)=C[C@H]21` (stereo not given in full), for which the growth is 27%. The value for `CCCCC(=O)Nc1c(C(=O)Nc2ccccc2)sc2nc3c(cc12)C(OC(=O)CCCC)CCC3` (stereo not given) was 56.2%. For `CN(C)[C@@H]1C(=O)C(C(=O)NCc2nc3[nH]cnc(=S)c3[nH]2)=C(O)[C@@]2(O)C(=O)C3=C(O)c4c(O)cccc4[C@@](C)(O)[C@H]3C[C@@H]12` the value was 81.2%. Turning to `c1csc(-c2nc(-c3cc4ccccc4c(N4CCOCC4)n3)cs2)c1`, the growth was 5.77% (active). Take `CCCN1C2CCC1/C(=C\c1ccc(OC)cc1)C(=O)/C2=C/c1ccc(OC)cc1`: the growth was 55.9%. In the case of `Clc1ccc2c(NCCNc3nc(N4CCCC4)nc4ccccc34)ccnc2c1`, the growth was -49.2% (active). For `CSC1=C(N)C(=O)c2[nH]cc(CO)c2C1=N` the value was -73.5% (active); for `CS(=O)(=O)c1nccc(-c2c(-c3ccc(F)c(OCc4ccccc4)c3)nc3sccn23)n1`, -68.8% (active); for `COc1cc(/C=C/C(=O)c2cc(-c3ccc(F)cc3)ccc2O)cc(OC)c1OC`, 65.6%. Take `C[n+]1ccccc1C[n+]1ccccc1`: the growth was 117%. As for `O=C(/C=C\c1ccc(O)cc1)c1ccccc1`, the growth was 97.4%.

On to `O=S(=O)(NCCNc1nccc(-c2c(-c3cccc(F)c3)nc3sccn23)n1)c1ccccc1`, for which the growth is 43.6%.

Turning to `Cc1sc2c(c1C)c(=O)nc1c(-c3nc(-c4ccccc4)cs3)n[nH]n12`, the growth was 116%. The value for `O=C1Nc2ccc(Br)cc2/C1=N\N=C/c1cn(Cc2ccccc2)c2ccccc12` was -43% (active); that for `CC1(C)C(=O)/C(=C\c2ccc(C(F)(F)F)cc2)C[C@]2(C)[C@H]3CC[C@@H]4[C@H]5[C@H](C(=O)/C=C/c6ccc(C(F)(F)F)cc6)CC[C@]5(CO)CC[C@@]4(C)[C@]3(C)CC[C@@H]12` was 104%; that for `COc1ccc(CCN2C(=O)C(C)(C)SC2=S)cc1OC` was 105%.
